Consider 60 molecules from ChEMBL document CHEMBL1157539, “Thousands of chemical starting points for antimalarial lead identification” (Nature, 2010).

SMILES strings stand for the structures. Where “and” joins values, the source holds several entries; their conditions need not be identical. Identical values can stand only once.

What all share (type): functional
Assay [1] relates to Plasmodium falciparum. In words: GSK_TCMDC: Inhibition of Plasmodium falciparum 3D7 in whole red blood cells, using parasite LDH activity as an index of growth. Test compounds present at 2uM.
For assay [2], the system named is Plasmodium falciparum. In words: GSK_TCMDC: Inhibition of Plasmodium falciparum Dd2 in whole red blood cells, using parasite LDH activity as an index of growth. Test compounds present at 2uM.
The test system of a further assay is HepG2. In words: GSK_TCMDC: Percent inhibition of human HepG2 cell line. Test compounds present at 10uM.

As usually defined, the Inhibition is the drop in the measured response relative to a control, in per cent. Regarding `COc1ccc2ncc(F)c([C@@H](O)CN3CCC(NCc4cc5c(cn4)OCS5)CC3)c2c1.Cl`, the Inhibition in the assay with Plasmodium falciparum [1] is 100%; with Plasmodium falciparum [2] it was 98%; with HepG2, 16%.
Regarding `Cc1cc(C2CCN(CCCCNC(=O)c3ccc(-c4ccc(C#N)cc4)cc3)CC2)c(C)cc1O`, the results for the Inhibition in the assay on Plasmodium falciparum [1], with Plasmodium falciparum [2] and in the assay with HepG2 were 96%, 96% and 27%, respectively.
In the case of `O=C(Cc1cccc(O)c1)NCC(Cc1ccc(O)cc1)c1ccccc1` (stereo not given), the Inhibition in the assay with Plasmodium falciparum [1] is given as 91%; with Plasmodium falciparum [2] it was 97%; in the assay with HepG2, 0%.
For `Clc1cc(Nc2ccnc3ccc(Br)cc23)ccc1Oc1ccc(Cl)c2ccccc12` the same measures were 99%, 86% and 6%.
For `CC(=O)Nc1ccc(CN(C)C2CCN(c3cc(NC(=O)c4cccc(C)c4)ccn3)CC2)cc1.O=C(O)C(F)(F)F` the same measures were 94%, 13% and 0%.
For `Cc1cc(C(=O)CN2C(=O)NC(C)(c3cccc4ccccc34)C2=O)c(C)n1Cc1ccco1` (stereo not given) the same measures were 90%, 23% and 0%.
Regarding `COc1ccccc1C1CC(c2ccccc2)=NN1C(=O)c1ccco1` (stereo not given), the results for the Inhibition in the assay with Plasmodium falciparum [1], with Plasmodium falciparum [2] and in the assay with HepG2 were 97%, 95% and 12%, respectively.
For `O=C(Cn1c(SCc2cccc(F)c2F)cc(=O)c2ccccc21)N(CCc1c[nH]cn1)Cc1ccc(-c2ccc(C(F)(F)F)cc2)cc1` the same measures were 100%, 72% and 18%.
As for `COc1cccc(CN2CCCN(Cc3cccc(NC(=O)c4ccc(-c5ccccc5)cc4)c3)CC2)c1.O=C(O)C(F)(F)F`, the Inhibition is 86% with Plasmodium falciparum [1], 8% with Plasmodium falciparum [2] and 35% in the assay on HepG2.
For `COc1ccc(N2CCN(CCCCNC(=O)c3ccc(NC(=O)c4ccc(OC(F)(F)F)cc4)cc3)CC2)c(OC)c1` the same measures were 100%, 90% and 36%.
For `COc1cc2nc(NCCc3ccccc3)nc(NC(C)c3ccccc3)c2cc1OC` (stereo not given) the same measures were 99%, 100% and 9%.
On to `COCCn1c(C)nc2ccccc2c1=O`, for which the Inhibition turned out to be 89% in the assay with Plasmodium falciparum [1], 67% with Plasmodium falciparum [2] and 0% in the assay with HepG2.
Regarding `CC1CNC(c2cccc(NC(=O)Nc3cccc(C4=NC(C)CN4)c3)c2)=N1.Cl` (stereo not given), the Inhibition in the assay on Plasmodium falciparum [1] was 94%; with Plasmodium falciparum [2], 98%; in the assay on HepG2, 7%.
On to `Cc1cc(C)c(O)c(-c2cc(C(=O)Nc3ccc(S(=O)(=O)N4CC(C)OC(C)C4)cc3)[nH]n2)c1` (stereo not given), for which the Inhibition in the assay on Plasmodium falciparum [1] turned out to be 95%; in the assay on Plasmodium falciparum [2] it was 16%; with HepG2, 31%.
For `COc1cc(F)c2ncc(Cl)c([C@@H](O)CN3CCC(NCc4cc5c(cn4)OCCO5)CC3)c2c1.Cl` the same measures were 100%, 100% and 11%.
For `CC[C@H](C)[C@H](NC(=O)[C@H](CC1CCCCC1)[C@H](CC)N(O)C=O)C(=O)Nc1ccccn1` the same measures were 96%, 95% and 14%.
For `COc1ccc(Cn2c(Nc3cccc(C(F)(F)F)c3)nc3cc(C(=O)NCCN4CCCC4)ccc32)cc1Cl` the same measures were 97%, 54% and 11%.
For the molecule `COC(=O)C1=CNC=C(C(=O)OC)C1c1ccc(Cl)c([N+](=O)[O-])c1`, the values for the Inhibition in the assay with Plasmodium falciparum [1], with Plasmodium falciparum [2] and in the assay with HepG2 were 93%, 79% and 0%, respectively.
For `Cc1nnc2c(NC(=O)NC(C)C)cc3cc(-c4ccc(CN5CCCCC5)cc4)ccc3n12`, the figures for the Inhibition with Plasmodium falciparum [1], in the assay on Plasmodium falciparum [2] and with HepG2 were 87%, 8% and 70%, respectively.
As for `CC(=O)Nc1cccc(CN(Cc2ccc(-c3ccc(CNCc4cccnc4)cn3)cc2)C(=O)Cc2cccnc2)c1.O=C(O)C(F)(F)F`, the results for the Inhibition with Plasmodium falciparum [1], with Plasmodium falciparum [2] and with HepG2 were 97%, 65% and 0%, respectively.
For `Cc1nc(N2CCC(C)CC2)c2c3c(sc2n1)CCCC3` the same measures were 93%, 39% and 13%.
For `Cl.O=C(c1ccc(Cl)cc1)C1CCN(CCCOc2ccc3c(c2)CCNCC3)CC1` the same measures were 93%, 23% and 78%.
On to `COc1cc(C(=O)NCCCN2CCN(c3cccc(Cl)c3)CC2)ccc1-c1cc2cc(Cl)c(Cl)cc2[nH]1`, for which the Inhibition worked out at 100% in the assay on Plasmodium falciparum [1], 86% in the assay on Plasmodium falciparum [2] and 35% with HepG2.
In the case of `O=C(Nc1ccc(-c2cccc(-c3nc4ccccc4[nH]3)c2)cc1)Nc1ccc(F)c(F)c1F`, the Inhibition in the assay with Plasmodium falciparum [1] is 100%; in the assay with Plasmodium falciparum [2] it was 96%; in the assay on HepG2, 74%.
For `COC(=O)c1ccc(CCC(C)NCC(O)c2cccc(Cl)c2)cc1.Cl` (stereo not given) the same measures were 100%, 94% and 0%.
For `COc1cc2nc(N3CCC(CNC(=O)c4ccc(-c5ccc(O)cc5)cc4)CC3)nc(N)c2cc1OC.O=C(O)C(F)(F)F` the same measures were 100%, 78% and 34%.
For `O=C(Nc1ccc(OC(F)(F)F)cc1)NC1CCN(c2ccnc3ccccc23)C1.O=C(O)C(F)(F)F` (stereo not given) the same measures were 100%, 89% and 25%.
Consider `CCCC(C)Nc1nc(C)cc(N[C@@H](Cc2ccccc2)C(=O)NCCc2ccccc2)n1.O=C(O)C(F)(F)F` (stereo not given in full), for which the figures for the Inhibition with Plasmodium falciparum [1], in the assay on Plasmodium falciparum [2] and in the assay on HepG2 were 97%, 68% and 11%, respectively.
For `Cc1ccccc1C1CCN(C2CCC(NC(=O)/C=C/c3cc(C(F)(F)F)ccc3F)CC2)CC1` (stereo not given) the same measures were 100%, 45% and 56%.
For the molecule `CC(C)(C)c1ccc(CN2CCC(NC(=O)c3ccc(-c4ccccc4F)s3)CC2)cc1.O=C(O)C(F)(F)F`, the Inhibition came out at 85% in the assay with Plasmodium falciparum [1], 37% in the assay on Plasmodium falciparum [2] and 36% in the assay on HepG2.
As for `CC1CN(c2cccc3c2nc(-c2cncc(C#N)c2)n3CCNCc2ccccc2)CC(C)O1.O=C(O)C(F)(F)F` (stereo not given), the Inhibition is 83% in the assay on Plasmodium falciparum [1], 9% with Plasmodium falciparum [2] and 0% with HepG2.
For `CCNC(=O)Nc1cccc(-c2cccc(-c3nc4cccc(C)c4[nH]3)c2)c1` the same measures were 85%, 31% and 7%.
`Brc1cc(CNCCCNc2nc3ccccc3[nH]2)sc1Br.Cl`: the Inhibition is recorded as 100% in the assay with Plasmodium falciparum [1], 21% in the assay on Plasmodium falciparum [2] and 10% in the assay on HepG2.
In the case of `COc1ccc2nc(Nc3nc(-c4ccccn4)cs3)sc2c1`, the figures for the Inhibition in the assay on Plasmodium falciparum [1], in the assay on Plasmodium falciparum [2] and in the assay with HepG2 were 93%, 94% and 40%, respectively.
For `CC=CC(=O)N1CCN(c2nccc(-c3ccc(C(C)(C)C)cc3)n2)CC1` the same measures were 95%, 70% and 20%.
For `N#Cc1ccc(CN2CCCN(Cc3cccc(NC(=O)c4ccc(Cl)c(Cl)c4)c3)CC2)cc1.O=C(O)C(F)(F)F` the same measures were 95%, 10% and 19%.
For the molecule `CS(=O)(=O)NCCCNCc1cccc(-c2ccc(-c3nc4cc(C(F)(F)F)ccc4[nH]3)s2)c1.O=C(O)C(F)(F)F`, the Inhibition with Plasmodium falciparum [1] is 100%; with Plasmodium falciparum [2], 51%; with HepG2, 11%.
As to `Oc1ccc2ccccc2c1CNCC1CCCCC1`, the Inhibition in the assay with Plasmodium falciparum [1] was 98%; in the assay on Plasmodium falciparum [2] it was 93%; in the assay with HepG2 it was 0%.
Regarding `CCCNC(=O)c1ccnc(-c2ccc(CNC3Cc4ccccc4C3)cc2)c1.O=C(O)C(F)(F)F`, the values for the Inhibition in the assay with Plasmodium falciparum [1], in the assay with Plasmodium falciparum [2] and in the assay on HepG2 were 92%, 21% and 24%, respectively.
For `CC1=C(C(=O)Nc2ccc(Cl)cc2)C(c2ccncc2)n2nc(C(F)(F)F)nc2N1` (stereo not given) the same measures were 87%, 49% and 25%.
On to `COc1ccc2ncc(F)c(CCN3CC(O)C(CNCc4nc5c(cc4Cl)OCC(=O)N5)C3)c2n1.Cl` (stereo not given), for which the Inhibition is 93% and 90% in the assay on Plasmodium falciparum [1]; 23% and 15% and 30% with Plasmodium falciparum [2]; 12% and 13% and 5% in the assay on HepG2.
On to `CCc1cn2c3c(cc(C(=O)N[C@@H](Cc4ccccc4)[C@H](O)CNCc4ccccc4)cc13)N(C)S(=O)(=O)CC2.O=CO`, for which the Inhibition in the assay on Plasmodium falciparum [1] came out at 98%; with Plasmodium falciparum [2], 99%; with HepG2 it was 3%.
Take `COc1ccc2c(=NN=Cc3cccc(Cl)c3)cc(C)[nH]c2c1`: the results for the Inhibition with Plasmodium falciparum [1], with Plasmodium falciparum [2] and in the assay with HepG2 were 100%, 99% and 3%, respectively.
Regarding `CCOc1ccc2[nH]c(C)cc(=NN=Cc3cccc(C)n3)c2c1`, the results for the Inhibition in the assay with Plasmodium falciparum [1], in the assay with Plasmodium falciparum [2] and in the assay with HepG2 were 99%, 73% and 6%, respectively.
For `O=c1cc(NCCCNCc2ccc3c(c2)OC(F)(F)O3)[nH]c2ccccc12`, the values for the Inhibition in the assay with Plasmodium falciparum [1], with Plasmodium falciparum [2] and in the assay with HepG2 were 100%, 94% and 0%, respectively.
As to `CC(C)(C)c1cc(NC(=O)c2ccc(Cl)c([N+](=O)[O-])c2)cc(C(C)(C)C)c1`, the Inhibition in the assay on Plasmodium falciparum [1] was determined as 93%; in the assay on Plasmodium falciparum [2], 7%; with HepG2, 0%.
For `COc1cccc(Nc2nccc(NCC(O)c3cccc(C(F)(F)F)c3)n2)c1` (stereo not given) the same measures were 96%, 27% and 6%.
With `CN1CCN(C(C(=O)NCc2cc(Cl)cc(Cl)c2)c2ccc(NC(=O)Nc3ccccc3)cc2)CC1.O=C(O)C(F)(F)F` (stereo not given), the results for the Inhibition in the assay on Plasmodium falciparum [1], in the assay with Plasmodium falciparum [2] and with HepG2 were 98%, 43% and 23%, respectively.
For `Cc1ccccc1N1CCN(c2ccc(C(=O)NC(C)C)cn2)CC1.O=C(O)C(F)(F)F` the same measures were 89%, 91% and 13%.
For `NCCc1cccc(-c2cnc3[nH]cc(-c4ccc(C(=O)O)cc4)c3c2)c1.O=C(O)C(F)(F)F` the same measures were 99%, 98% and 4%.
For `CC(C)(C)NC(=O)C(c1ccc(F)cc1)N(C(=O)c1ccc(CN2CCOCC2)o1)c1ccc(C2CCCCC2)cc1` (stereo not given) the same measures were 87%, 68% and 0%.
As for `Cc1cc(C(=O)NCc2ccc(-c3c(C)noc3C)cc2)n(-c2ccc(Cl)cc2)n1`, the figures for the Inhibition in the assay with Plasmodium falciparum [1], in the assay with Plasmodium falciparum [2] and with HepG2 were 100%, 98% and 0%, respectively.
For `CC(=O)Nc1ccc(CN2CCN(C(c3ccc(F)cc3)c3ccc(F)cc3)CC2)cc1` the same measures were 93%, 79% and 4%.
As to `CCCN1CCN(c2cc(S(=O)(=O)Nc3ccc(C(=O)NCc4cccc(C(F)(F)F)c4)cc3)ccc2OC)CC1.O=C(O)C(F)(F)F`, the Inhibition with Plasmodium falciparum [1] stood at 92%; with Plasmodium falciparum [2] it was 8%; in the assay on HepG2, 27%.
For `Nc1ncc(-c2ccsc2)c2ccc(-c3cnc[nH]3)cc12` the same measures were 100%, 70% and 31%.
For `CN1CCCN(Cc2ccc(-c3ccc(NS(=O)(=O)c4cccc5cccnc45)cc3)cc2)CC1.O=C(O)C(F)(F)F` the same measures were 99%, 85% and 35%.
For `Cc1ccc(NS(=O)(=O)c2cccs2)cc1-c1cccc(C(=O)Nc2ccc(F)cc2)c1` the same measures were 99%, 100% and 38%.
On to `CN1CCN(c2ccnc3ccc(NC(=O)Nc4ccc(Cl)c(Cl)c4)cc23)CC1`, for which the Inhibition stood at 97% in the assay with Plasmodium falciparum [1], 17% with Plasmodium falciparum [2] and 0% in the assay with HepG2.
For `O=C(Nc1cccc(CN2CCCN(Cc3cccc(O)c3)CC2)c1)c1ccc(Cl)c(Cl)c1.O=C(O)C(F)(F)F` the same measures were 100%, 79% and 25%.
For `O=c1cc(NCCCNCc2cccc(SC(F)(F)F)c2)[nH]c2ccccc12` the same measures were 100%, 94% and 0%.
